Screening data: PubChem, National Center for Advancing Translational Sciences (NCATS)
In the library only some 0.36% were active in any assay of this set; here they are far more common.
IMPase inh: IMPase inhibition in cells | P97697 | inhibition (IP1 accumulation), % at 46.1 µM | CHO-M1 cells, IP1 accumulation, HTRF TR-FRET ratio | AID 901 | 120,000 tested, under 10 active; active means well fitted curve in the direction sought with a large enough effect in the signal ratio, not every such curve was filed as active; inconclusive means small, poorly fitted or top-dose-only effect, or a change in a side signal; inactive means no such curve, though single readings can be large or run the other way; the % refers to the signal ratio;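 further: cells stimulated with carbachol in lithium chloride buffer; plate controls were DMSO basal wells for no effect and reference inhibitor wells for full effect; higher means more IMPase inhibition seen as more IP1 and lower FRET ratio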
Target sequence (P97697 whole entry, looked up): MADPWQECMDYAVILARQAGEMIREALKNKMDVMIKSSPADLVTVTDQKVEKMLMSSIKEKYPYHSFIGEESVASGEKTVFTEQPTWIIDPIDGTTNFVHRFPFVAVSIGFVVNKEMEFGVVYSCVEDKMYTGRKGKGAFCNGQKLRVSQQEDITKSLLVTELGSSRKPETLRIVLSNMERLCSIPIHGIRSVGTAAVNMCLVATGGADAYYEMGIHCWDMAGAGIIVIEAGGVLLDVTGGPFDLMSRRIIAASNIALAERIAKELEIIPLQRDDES
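CHO-M1, 2000 cells/well, cultured 16–30 h; cpd up to 46 uM; carbachol (50 uM solution, stimulation buffer w/ 50 mM LiCl, pH 7.4), 30 min 37C; IP-One TR-FRET, 10 min RT; Ex 320/Em 665, 620; Hill-fit AC50.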
IMPase Li inh: cell-permeable IMPase inhibitors with lithium potentiation; AID 1457; actives 0.35% (n = 210,000); CHO-M1 cells, IP1 TR-FRET (IP-One), carbachol + lithium; Potency, µM (doses to about 59.4 µM), without a hit: top-dose activity, negative = IMPase inhibition, most hits filed as inhibitors; active means well fitted inhibition curve with a large enough effect; inconclusive means small, poorly fitted or top-dose-only effect; inactive means no such curve, though single readings can be large or run the other way;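 further: IP1 builds up when IMPase is blocked and the TR-FRET signal falls; potency means the concentration at half of the fitted maximal effect; plate controls were basal vehicle for no effect and high inhibitor control for full effect; nearly all actives have a fitted effect of over 50% in size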
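Lithium-sensitised IP1 accumulation assay; M1-expressing CHO cells treated 30 min at 37C with compound. Competitive antibody detection by time-resolved FRET followed a 10 min room-temperature lysis step.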
The depositor's hits bear a star; ? = inconclusive; · = no result given; [ ] = dose if it differs, or a comment.

SMILES	IMPase inh	IMPase Li inh
COCCn1c(=NC(=O)c2sc3ccccc3c2Cl)sc2cc(S(N)(=O)=O)ccc21	·	11µM*
COc1cc(Cl)c(C)cc1NC(=O)c1ccc(NS(=O)(=O)c2ccc(F)c(F)c2)cc1	·	5.6µM*
COc1ccccc1C1C(C(=O)c2cc3ccccc3o2)=C(O)C(=O)N1CCN(C)C (centres undefined)	-27	8.9µM*
S=c1[nH]nc(-c2ccccc2)o1	?	11µM*
CC(C)C(OC(=O)c1cccs1)C(=O)NCc1cccs1 (centres undefined)	2	25µM*
CCCC(=O)NCCc1c(I)[nH]c2ccc(OC)cc12	·	1%
O=C(Cn1ncc2c1-c1ccccc1OC2)N1CCN(c2ccccn2)CC1	?	4%
COc1nnc(-c2ccc(N3CCCCC3)c(NC(=O)c3ccccc3Cl)c2)c2ccccc12	8	·
N#Cc1c(-c2cccs2)cc(-c2cccnc2)nc1N	-2	-5%[38.3 µM]
COCCn1c(=O)c(-c2cccs2)nc2cnc(N3CCNCC3)nc21	·	3%
C=CCN1CCc2c(cc(O)c(O)c2Br)[C@H](c2ccccc2)C1	9	·
CCOC(=O)c1sc2nc(Cc3ccc(Cl)cc3)[nH]c(=S)c2c1C	·	7.9µM*
Cc1ccc2oc(-c3ccc(C)c(NC(=O)Cc4cccs4)c3)nc2c1	2	13µM*
N#CCCn1c(=O)c(-c2ccc(Cl)cc2)nc2cnc(OCc3ccccc3)nc21	·	18%
COc1ccc(/C(O)=C2/C(=O)C(=O)N(CCCN(C)C)C2c2cccnc2)cc1 (centres undefined)	-9	-6%[38.3 µM]
CCCCOC(=S)NC(=O)c1sc2ccccc2c1Cl	-16	-16%[38.3 µM]
Cc1ccc(Sc2c(O)c3ccccc3n(C)c2=O)cc1	·	10µM*
CCCCOc1ccc(/C(O)=C2/C(=O)C(=O)N(CCCOC)C2c2ccncc2)cc1 (centres undefined)	-25	-17%[38.3 µM]
Nc1nnc(SCC(=O)Nc2cccc(F)c2)s1	-13	·
Cc1cc(C)c(NC(=O)CSc2nc3ccc(N4C(=O)c5ccccc5C4=O)cc3s2)c(C)c1	·	-10%
COc1ccc(NC(=O)c2ccco2)cc1NC(=O)c1ccc(OC(C)C)cc1	7	·
CC(N)(COP(=O)(O)O)C(=O)O (centres undefined)	·	-3%
COc1ccc(Cl)cc1-c1ccc(C(=O)O)o1	·	2%
COC(=O)N1CCC2(CC1)CCN(c1ccncc1)CC2	·	18%
COCCN1C(=O)C(=O)/C(=C(/O)c2ccc(OC(C)C)cc2)C1c1cccnc1 (centres undefined)	-18	10µM*
SMILES	IMPase inh	IMPase Li inh
O=C(Oc1ccccc1)N1CCC2(CC1)CCN(c1ncccn1)CC2	·	33%
O=C(Nc1cccc(F)c1)c1ccc2c(c1)OCO2	7	3%[38.3 µM]
COc1ccccc1CNC(=O)COC(=O)c1cc(-c2ccco2)nc2ccccc12	2	19%[38.3 µM]
Cn1c(=O)c(-c2cccs2)nc2cnc(Oc3ccccc3)nc21	·	3%
Cn1c(=O)c(-c2ccc(F)cc2)nc2cnc(Oc3ccccc3)nc21	·	7.9µM*
O=C1[C@H]2[C@H]3C=C[C@@H](C4[C@H]3[C@@H]3C(=O)N(CN5CCSCC5)C(=O)[C@H]43)[C@H]2C(=O)N1CN1CCSCC1 (some centres undefined)	·	-6%
COC(=O)NC(CCc1ccccc1)C(C(C)=O)C(=O)OC (centres undefined)	·	7%
CCN(CC)CCN1C(=O)C(O)=C(C(=O)c2sc(C)nc2C)C1c1cccnc1 (centres undefined)	2	19%[38.3 µM]
Cc1ccc(C)c2nc(SCC(=O)NCc3cccs3)c(C#N)cc12	0	5µM*
CCOc1ccc(/C(O)=C2/C(=O)C(=O)N(CCOCCO)C2c2cccnc2)cc1 (centres undefined)	?	11µM*
COc1ccc(OC)c2c(=S)c3ccccc3[nH]c12	31	34%
CCCCCCCCC1OC1CCCCCCCC(=O)O (centres undefined)	·	10%
COc1ccc(-c2nc3cnc(Oc4ccccc4)nc3n(CCC#N)c2=O)cc1	·	10µM*
N#CCCn1c(=O)c(-c2ccc(F)cc2)nc2cnc(Oc3cccc(Cl)c3)nc21	·	8.9µM*
COc1ccc2cc3cc(C(=O)N4CCN(c5cccc(Cl)c5)CC4)sc3nc2c1	1	·
CCCNC(=O)COc1nc2ccccc2nc1N1CCOCC1	·	1%
